The results in this text go back to PubChem BioAssay (NCATS).

Experiment [1] in a line: Confirmation and Secondary Assay for Modulators of Hemoglobin Beta Chain Splicing at IVS2 705 locus (AID 930).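 Also: HeLa cells stably expressing the EGFP-705 splicing reporter; GFP fluorescence per well restored by corrected splicing of the IVS2-705 intron in EGFP; % of control where 0% means no effect.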 An outline of the steps: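 First, HeLa EGFP-705 cells are seeded at 500/well in Optimem with 2% FCS and left overnight. Next, compound or DMSO is added for 2 days. Finally wells are laser-scanned and total peak GFP intensity scored.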
Experiment [2] in a line: qHTS Assay for Lipid Storage Modulators (AID 1519; calls by dose curve; as to activity change, negative = inhibition: % is scaled to controls: 0 for no effect and ±100 for the full control effect). The note with it: Drosophila S3 cells, BODIPY lipid droplet/cell ratio, laser cytometry, cells loaded with oleic acid; for activity change, negative = inhibition: at 57.5 µM (top of the series). The essentials: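 Cells seeded at 5,000 per well were treated with compounds over a concentration series and loaded with oleic acid (400 uM, as added). Lipid droplet fluorescence (488 nm excitation, 500-530 nm channel) was read by laser-scanning cytometry and normalized to 20 uM Triacsin C.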
(qHTS replaces the single test concentration by a dilution series.)

The target in experiment [3] is Ubiquitin carboxyl-terminal hydrolase 1 (Homo sapiens) (UniProt O94782). The experiment in a line: Inhibitors of USP1/UAF1: Pilot qHTS (AID 504865).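 Also: rhodamine fluorescence freed from ubiquitin-rhodamine substrate followed over time; top concentration of the series differs between compounds; % is scaled to controls: 0 for no effect and ±100 for the full control effect; nearly all actives have a fitted effect of over 35% in size.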 The essentials:
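1nM USP1/UAF1 + cpd, 15 min RT; start w/ Ub-Rho 150nM final; kinetic FL 480/540 nm, 6 reads q60 s. Buffer 50mM HEPES pH 7.8, 0.5mM EDTA, 1mM TCEP, 0.01% Tween-20, 0.1 mg/ml BSA.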

In experiment [4] the target is Cytochrome P450 3A4 (Homo sapiens) (UniProt P08684). Put plainly: qHTS Assay for Inhibitors and Substrates of Cytochrome P450 3A4 (AID 884). Also: nearly all actives have a fitted effect of over 50% in size. Also: potency is read from the fitted curve at half-maximal effect. As to activity change, negative = inhibition: % is scaled to controls: 0 for no effect and ±100 for the full control effect. An outline of the steps: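 Luminescent readout of luciferin produced by CYP3A4 (20 nM) dealkylation of Luciferin-PPXE, 25 uM (its KM). NADPH-driven reaction ran 60 min at RT after 10 min compound preincubation; data scaled to 57 uM ketoconazole as 100% inhibition.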

For experiment [5] the target is unchanged. Put plainly: qHTS Assay for Activators of Cytochrome P450 3A4 (AID 885). Also: nearly all actives have a fitted effect of over 65% in size. An outline of the steps: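 Activators are scored by enhanced luminescence from CYP3A4 conversion of luciferin-PPXE (25uM, equal to KM) to luciferin, after 60 min at RT with an NADPH-regenerating system.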
The target of experiment [6] is DNA dC->dU-editing enzyme APOBEC-3G (Homo sapiens) (UniProt Q9HC16). The experiment in a line: qHTS for inhibitors of Vif-A3G interactions: Validation (AID 588379). Also: 0% is about no effect. An outline of the steps: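 Yellow fluorescence (Ex 488, Em 500-530) of Vif-coexpressing HeLa A3G-eYFP cells, scanned by Acumen cytometer, reports blocked A3G degradation. Cells plated at 700/well overnight at 37 deg C before compound addition, then a further overnight compound incubation at 37 deg C.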

A short description of experiment [7]: Confirmation and Secondary Assay for Modulators of Hemoglobin Beta Chain Splicing at IVS2 654 locus (AID 910).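 Also: HeLa cells stably carrying EGFP split by mutant beta-globin IVS2-654 intron; % of control where 0% means no effect.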 The essentials: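 HeLa cells stably expressing EGFP interrupted by β-globin IVS2-654 intron, seeded overnight in Opti-MEM/2% FCS, then treated 2 days at 37 °C. Restored splicing read as total peak GFP intensity per well by laser scanning cytometry (488 nm excitation, 500–520 nm emission); 500 nM antisense PNA as control.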

Experiment [8] concerns the target Bile acid receptor (Homo sapiens) (UniProt Q96RI1). Put plainly: qHTS assay for small molecule agonists of farnesoid X receptor signaling (AID 588527; calls by dose curve;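 also: 0% = vehicle basal and 100% = reference agonist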). The note with it: HEK293T FXR-UAS-bla, beta-lactamase ratio, 16 h; stronger effect = higher value. An outline of the steps: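 Read-out: beta-lactamase reporter fluorescence with CCF4 substrate in GeneBLAzer FXR-UAS-bla HEK293T cells, after 16 h compound exposure at 37 C. Response scaled between DMSO basal (0%) and chenodeoxycholic acid at 100 uM (100%).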

The nature of experiment [9]: qHTS assay for small molecule antagonists of retinoid X receptor alpha signaling (AID 588546; active = well fitted inhibition curve with a large enough effect in the signal ratio, with a control signal flat, not every such curve was filed as active; the % refers to the signal ratio; also: potency is read from the fitted curve at half-maximal effect;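 as to max response: cells stimulated with 9-cis-retinoic acid as agonist; % is scaled to controls: 0 for no effect and ±100 for the full control effect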). The note with it: HEK293T RXRa-UAS-bla, beta-lactamase ratio, antagonist mode; measured here: W530 green channel, cytotoxicity proxy. An outline of the steps: (§1)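 Beta-lactamase reporter inhibition, read as CCF4 fluorescence ratio (ex 405, em 460/530 nm) after 2 h at RT. HEK293T UAS-bla cells, 2500/well, were stimulated with 9-cis-RA at 500 or 100 nM final alongside test compound for 18 h at 37 C.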

The target in experiment [10] is Retinoic acid receptor RXR-alpha (Homo sapiens) (UniProt P19793). Described as above. The note with it: HEK293T RXRa-UAS-bla, beta-lactamase ratio, antagonist mode. The essentials:
as §1

Experiment [11] in a line: qHTS assay for environmental chemicals that activate the Aryl hydrocarbon Receptor (AhR) signaling pathway (AID 651777). Also: % of control where 0% means no effect; nearly all actives have a fitted effect of over 15% in size. The note with it: 1A2-DRE human hepatoma cells, luciferase, 24 h; activation: stronger effect = higher value. An outline of the steps:
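Quantitative HTS in stably transfected human liver-derived cells whose luciferase gene sits downstream of the CYP1A2 promoter and dioxin response element. After 24 hr exposure at 37 C, One-Glo luminescence was measured.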

In experiment [12] the target is Peroxisome proliferator-activated receptor alpha (Homo sapiens) (UniProt Q07869). The experiment in a line: qHTS assay for small molecule agonists of the peroxisome proliferator-activated receptor alpha (PPARalpha) signaling pathway (AID 651778). Also: % of control where 0% means no effect. Particulars: PathHunter PPARalpha complementation, chemiluminescence, 6 h; stronger effect = higher value. An outline of the steps: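 Enzyme-fragment complementation assay in which ligand-bound PPARalpha translocates and forms an active enzyme that generates chemiluminescence. Cells were plated overnight, exposed to compound for 6 hr at 37 C, and then given detection reagent for 60 min at room temperature.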

Experiment [13] can be described thus: qHTS assay for small molecule agonists of the antioxidant response element (ARE) signaling pathway measured by Nrf2-dependant transcriptional activity (AID 720636; active = well fitted curve in the direction sought with a large enough effect in the repeat runs; an effect the other way counts as inactive or inconclusive; also: % of control where 0% means no effect). An outline of the steps: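 Quantitative HTS format in HepG2 cells stably expressing an ARE-luciferase reporter; 16 hr compound treatment at 37 C, luciferase signal detected with ONE-Glo.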
[14] abbreviates: measured here: cell count channel max response.
Setting [15] is: measured here: lipid channel max response.

Records with an inconclusive call do not appear. The source made the active and inactive calls. Unless noted, calls follow the shape of the dose curve; as a rule, active = well fitted curve in the direction sought with a large enough effect; inconclusive = small, poorly fitted or top-dose-only effect, or another doubt; inactive = no such curve, though single readings can be large; an effect the other way counts as inactive or inconclusive.

Cytochrome P450 3A4 (Homo sapiens), sequence (P08684 whole entry, looked up): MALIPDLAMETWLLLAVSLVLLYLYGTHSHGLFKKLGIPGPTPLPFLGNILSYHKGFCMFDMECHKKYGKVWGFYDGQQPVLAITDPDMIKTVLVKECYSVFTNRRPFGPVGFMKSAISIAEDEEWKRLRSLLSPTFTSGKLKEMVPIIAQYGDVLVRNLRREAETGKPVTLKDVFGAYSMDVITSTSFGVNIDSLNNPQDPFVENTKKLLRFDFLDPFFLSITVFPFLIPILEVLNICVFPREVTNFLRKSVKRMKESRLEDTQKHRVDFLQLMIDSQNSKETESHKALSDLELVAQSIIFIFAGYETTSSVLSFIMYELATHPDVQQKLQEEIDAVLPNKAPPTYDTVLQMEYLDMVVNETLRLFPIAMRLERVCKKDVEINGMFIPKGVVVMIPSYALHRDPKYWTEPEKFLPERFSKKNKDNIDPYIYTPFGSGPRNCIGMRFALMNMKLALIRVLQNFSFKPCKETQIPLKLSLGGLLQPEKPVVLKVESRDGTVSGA
DNA dC->dU-editing enzyme APOBEC-3G (Homo sapiens), sequence (Q9HC16 whole entry, looked up): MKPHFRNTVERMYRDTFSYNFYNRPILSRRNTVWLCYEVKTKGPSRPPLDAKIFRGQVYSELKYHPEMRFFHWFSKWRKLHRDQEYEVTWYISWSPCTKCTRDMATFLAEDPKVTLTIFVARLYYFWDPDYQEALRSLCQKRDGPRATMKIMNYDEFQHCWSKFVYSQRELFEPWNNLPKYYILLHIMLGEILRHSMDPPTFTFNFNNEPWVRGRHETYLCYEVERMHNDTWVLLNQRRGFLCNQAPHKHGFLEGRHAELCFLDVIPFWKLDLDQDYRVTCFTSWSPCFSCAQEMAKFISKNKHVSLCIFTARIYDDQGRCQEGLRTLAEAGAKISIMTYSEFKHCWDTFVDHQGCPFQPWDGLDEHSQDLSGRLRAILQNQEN
Ubiquitin carboxyl-terminal hydrolase 1 (Homo sapiens), sequence (O94782 whole entry, looked up): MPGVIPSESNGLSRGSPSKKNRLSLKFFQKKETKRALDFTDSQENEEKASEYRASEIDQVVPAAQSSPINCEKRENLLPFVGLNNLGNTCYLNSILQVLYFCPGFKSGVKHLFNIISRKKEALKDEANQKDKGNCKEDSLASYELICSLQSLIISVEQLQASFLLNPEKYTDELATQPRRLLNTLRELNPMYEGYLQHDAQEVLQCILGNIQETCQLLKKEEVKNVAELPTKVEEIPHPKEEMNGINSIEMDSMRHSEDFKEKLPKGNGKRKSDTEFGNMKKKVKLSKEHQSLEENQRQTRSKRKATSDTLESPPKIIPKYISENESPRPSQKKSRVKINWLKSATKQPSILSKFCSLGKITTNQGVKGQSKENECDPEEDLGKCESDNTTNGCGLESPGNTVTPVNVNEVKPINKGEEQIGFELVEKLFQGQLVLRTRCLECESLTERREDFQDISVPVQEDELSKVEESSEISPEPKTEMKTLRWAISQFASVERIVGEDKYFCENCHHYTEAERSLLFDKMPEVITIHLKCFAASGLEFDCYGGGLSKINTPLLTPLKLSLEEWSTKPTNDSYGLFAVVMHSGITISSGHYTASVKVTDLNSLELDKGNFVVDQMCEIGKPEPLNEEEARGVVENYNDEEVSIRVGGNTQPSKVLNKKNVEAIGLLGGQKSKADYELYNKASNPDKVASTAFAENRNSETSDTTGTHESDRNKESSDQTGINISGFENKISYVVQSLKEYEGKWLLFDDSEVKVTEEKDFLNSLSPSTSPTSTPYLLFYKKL
Bile acid receptor (Homo sapiens), sequence (Q96RI1 whole entry, looked up): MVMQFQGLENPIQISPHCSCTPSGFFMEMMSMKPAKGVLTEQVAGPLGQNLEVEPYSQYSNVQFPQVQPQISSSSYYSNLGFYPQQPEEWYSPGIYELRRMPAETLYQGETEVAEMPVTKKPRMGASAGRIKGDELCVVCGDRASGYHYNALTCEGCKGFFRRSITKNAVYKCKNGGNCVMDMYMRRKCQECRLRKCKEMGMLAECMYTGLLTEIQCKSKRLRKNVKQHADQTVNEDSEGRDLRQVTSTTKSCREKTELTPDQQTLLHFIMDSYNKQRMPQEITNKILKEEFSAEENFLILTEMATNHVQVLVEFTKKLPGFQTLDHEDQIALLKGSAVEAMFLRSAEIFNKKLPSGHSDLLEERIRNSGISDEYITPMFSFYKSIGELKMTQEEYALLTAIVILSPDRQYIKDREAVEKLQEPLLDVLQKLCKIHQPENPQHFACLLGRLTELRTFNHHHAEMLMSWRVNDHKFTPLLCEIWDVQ
Peroxisome proliferator-activated receptor alpha (Homo sapiens), sequence (Q07869 whole entry, looked up, the tested form may be a part): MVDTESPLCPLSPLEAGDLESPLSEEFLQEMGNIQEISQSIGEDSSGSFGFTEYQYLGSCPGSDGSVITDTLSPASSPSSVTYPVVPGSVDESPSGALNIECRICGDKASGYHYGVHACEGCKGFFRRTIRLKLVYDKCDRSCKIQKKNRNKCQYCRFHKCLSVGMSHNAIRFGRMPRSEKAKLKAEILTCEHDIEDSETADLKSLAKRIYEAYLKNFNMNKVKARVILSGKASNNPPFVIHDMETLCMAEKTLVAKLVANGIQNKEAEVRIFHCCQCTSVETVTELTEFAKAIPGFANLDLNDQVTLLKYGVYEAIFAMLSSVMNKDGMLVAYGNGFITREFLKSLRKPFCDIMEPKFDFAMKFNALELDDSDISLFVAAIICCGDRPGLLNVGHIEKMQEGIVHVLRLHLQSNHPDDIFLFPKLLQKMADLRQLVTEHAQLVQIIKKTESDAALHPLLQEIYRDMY
Retinoic acid receptor RXR-alpha (Homo sapiens), sequence (P19793 whole entry, looked up): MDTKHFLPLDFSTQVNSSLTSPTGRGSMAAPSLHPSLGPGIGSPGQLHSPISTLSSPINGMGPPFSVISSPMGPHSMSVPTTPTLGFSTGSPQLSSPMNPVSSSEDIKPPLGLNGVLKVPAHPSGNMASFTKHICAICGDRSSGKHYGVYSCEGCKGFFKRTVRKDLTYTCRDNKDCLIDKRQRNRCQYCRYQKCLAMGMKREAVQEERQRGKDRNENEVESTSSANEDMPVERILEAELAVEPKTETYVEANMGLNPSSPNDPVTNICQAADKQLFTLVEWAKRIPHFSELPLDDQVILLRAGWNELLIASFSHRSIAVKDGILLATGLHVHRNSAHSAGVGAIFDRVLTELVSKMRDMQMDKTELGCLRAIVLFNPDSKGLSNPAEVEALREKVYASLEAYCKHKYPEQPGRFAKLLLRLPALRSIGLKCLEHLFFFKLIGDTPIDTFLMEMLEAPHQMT

Take `CC(C)(O)C1C2OC(=O)C1[C@]1(O)CC3O[C@@]34C(=O)OC2[C@@]14C` (some centres not stated): the Potency result in experiment [1] and in experiment [3] was “inactive” throughout. Also, the activity change, negative = inhibition in experiment [2] was 4.81% (inactive). Further, the values for the max response in experiment [2] (setting [14]) and in experiment [2] (setting [15]) were 5.32% and 12.9%, respectively.

On to `CCC12CCCN3CCC4(c5ccc(OC)c(O)c5N(C(C)=O)C4CC1)C32` (configuration not stated), for which the Potency in [4] was 15.8 µM (active). In addition, the Potency result in experiment [5] was “inactive”. Also, the activity change, negative = inhibition in [2] is -0.564% (inactive). The max response was 14.6% in experiment [2] (setting [14]) and 12.8% in experiment [2] (setting [15]). The result in experiment [6] was inactive.

For the compound `O=c1cccc2n1CC1CNCC2C1` (configuration not stated), the Potency result in experiment [5], in experiment [7] and in [1] was “inactive” throughout. Moreover, the activity change, negative = inhibition in experiment [2] is 8.73% (inactive). The max response in experiment [2] (setting [14]) came to 7.65%; in [2] (setting [15]), 18%. In addition, in experiment [6], the compound was called inactive.

With `CC[C@H]1C2CC3[C@@H]4N(C)c5ccccc5[C@]45C[C@@H](C2[C@H]5O)N3[C@@H]1O` (some centres not stated), the Potency result in experiment [4] is “inactive”. Also, in [2], the activity change, negative = inhibition is -0.775% (inactive). The results for the max response in experiment [2] (setting [14]) and in [2] (setting [15]) were 15.3% and 14.3%, respectively. The result in [6] was inactive.

As to `C#CCOS(=O)OC1CCCCC1Oc1ccc(C(C)(C)C)cc1` (configuration not stated), the Potency result in experiment [4], in [7] and in experiment [1] was “inactive” in each case. Moreover, the activity change, negative = inhibition in experiment [2] is 5.08% (inactive). Besides, the max response is 0.489% in experiment [2] (setting [14]), 8.3% in experiment [2] (setting [15]), 24.4% in experiment [9] and -1.77% (inactive) in experiment [12]. The values for the activation in experiment [8] and in experiment [11] were 6.98% (inactive) and 0.168% (inactive), respectively. In addition, the Potency in experiment [10] was 7.08 µM (active). For the same compound, the compound was classed as inactive in [13].

In the case of `COc1cc2c(cc1OC)C(C)NCC2` (configuration not stated), the Potency entry in [4], in [7] and in experiment [1] was “inactive” throughout. The activity change, negative = inhibition in experiment [2] is 4.92% (inactive). In addition, the max response in [2] (setting [14]) stood at 20%; in experiment [2] (setting [15]) it was 26%. The outcome in experiment [6] was inactive.
